{"source": "PubChem BioAssay (Tox21)", "note": "Results filed as inconclusive are left out. Where a call stands in place of a potency, no number is given. A number with no mark means an inactive call. Active and inactive are the calls of the source. Calls follow the shape of the dose curve; as a rule, active = well fitted cell-killing curve with a large enough effect in the repeat runs; inconclusive = weak or mixed curves, or effect the other way; inactive = no such curve, though single readings can be large or run the other way. Potency is read from the fitted curve at half-maximal effect.", "data": [{"assay": "qHTS assay to identify small molecule antagonists of the progesterone receptor (PR) signaling pathway - cell viability counter screen (AID 1346798); also: nearly all actives have a fitted effect of over 50% in size", "settings": "PR-UAS-bla HEK293T viability, CellTiter-Glo luminescence, 16 h; series mostly up to 92.4 µM", "text": "National Center for Advancing Translational Sciences [NCATS]\nNIH Chemical Genomics Center [NCGC]\nU.S. Environmental Protection Agency [EPA]\nNational Institutes of Environmental Health Sciences [NIEHS]\nNational Toxicology Program [NTP]\nU.S. Food and Drug Administration [FDA]\nProgesterone receptor (PR), a nuclear hormone receptor, plays an important role in development, metabolic homeostasis and reproduction. It is activated by the steroid hormone progesterone. Endocrine disrupting chemicals (EDCs) and their interactions with steroid hormone receptors like PR causes disruption of normal endocrine function. To identify the compounds that inhibit PR signaling, a PR-UAS-bla GripTite cell line i.e. PR-UAS-bla HEK293T (Invitrogen, Carlsbad, CA, USA) containing a beta-lactamase reporter gene under the control of an UAS response element was used to screen Tox21 10K compound library. The cytotoxicity of the Tox21 compound library against the PR-bla cell line was tested in parallel by measuring the cell viability using CellTiter-Glo assay in the same wells.\nTox21 Assay Protocol Summary:\nPR-UAS-bla HEK293T cells were dispensed at 3,000 cells/4 uL of assay medium containing 2% charcoal stripped FBS per well into black wall/clear-bottom 1536-well plates using a Multidrop Combi (ThermoFisher Scientific, Waltham, MA) dispenser. After the assay plates were incubated at a 37C and 5% CO2 for 4 hr, 23 nL of compounds dissolved in DMSO, positive controls or DMSO only was transferred to the assay plate by a Pintool station (Kalypsys, San Diego, CA), followed by addition of 1 uL of R5020 in assay medium using a Flying Reagent Dispenser (FRD, Aurora Discovery, San Diego, CA). The plates were incubated at 37C and 5% CO2 for 16 hr. Then 1 uL of LiveBLAzer B/G FRET substrate was added using a Flying Reagent Dispenser, the plates were incubated at room temperature for 2 hours, and fluorescence intensity was measured by an Envision plate reader (PerkinElmer, Shelton, CT). For cell viability readout that measures cytotoxicity, 4 uL/well of CellTiter-Glo reagent was added into the assay plates using a FRD. After 30 min incubation at room temperature, the luminescence intensity in the plates was measured using a ViewLux (PerkinElmer) plate reader.", "values": [{"smiles": "O=C1OC2(c3ccccc31)c1cc(Br)c(O)c(Br)c1Oc1c2cc(Br)c(O)c1Br", "Potency": "inactive"}, {"smiles": "CCOc1ccc(NC(C)=O)cc1", "Potency": "inactive"}, {"smiles": "O=C(O)c1ccccc1", "Potency": "inactive"}, {"smiles": "CCCc1cc(=O)[nH]c(=S)[nH]1", "Potency": "inactive"}, {"smiles": "CCCCOC(=O)c1ccc(O)cc1", "Potency": "inactive"}, {"smiles": "Cc1cn([C@H]2C=C[C@@H](CO)O2)c(=O)[nH]c1=O", "Potency": "inactive"}, {"smiles": "C=CCc1ccc(O)c(OC)c1", "Potency": "inactive"}, {"smiles": "Cc1ncc([N+](=O)[O-])n1C", "Potency": "inactive"}, {"smiles": "CNNCc1ccc(C(=O)NC(C)C)cc1", "Potency": "inactive"}, {"smiles": "CC(=O)CCC(=O)O", "Potency": "inactive"}, {"smiles": "COc1ccc(C(Cl)=C(c2ccc(OC)cc2)c2ccc(OC)cc2)cc1", "Potency": "inactive"}, {"smiles": "O=S1(=O)OC(c2ccc(O)cc2)(c2ccc(O)cc2)c2ccccc21", "Potency": "inactive"}, {"smiles": "CC(C)c1c(C(=O)Nc2ccccc2)c(-c2ccccc2)c(-c2ccc(F)cc2)n1CC[C@@H](O)C[C@@H](O)CC(=O)O", "Potency": "6.41 µM (active)"}, {"smiles": "COc1ccc(CN(CCN(C)C)c2ccccn2)cc1", "Potency": "inactive"}, {"smiles": "C1CCC(C(CC2CCCCN2)C2CCCCC2)CC1", "note": "(stereo not given)", "Potency": "26.6 µM (active)"}, {"smiles": "Nc1ccc2c(c1)CN1C(=O)c3ccccc3C1=N2", "activity change, negative = cytotoxicity": "-15.2% [at 18.9 µM]"}, {"smiles": "Nc1ccc(S(N)(=O)=O)cc1", "Potency": "inactive"}, {"smiles": "CC(=O)C(=O)O", "Potency": "inactive"}, {"smiles": "CN1CCC[C@H]1c1cccnc1", "Potency": "inactive"}, {"smiles": "O=C1NS(=O)(=O)c2ccccc21", "Potency": "inactive"}, {"smiles": "CC(C)C(=O)Nc1ccc([N+](=O)[O-])c(C(F)(F)F)c1", "Potency": "inactive"}, {"smiles": "NC1CCCCC1", "Potency": "inactive"}, {"smiles": "CCCCNC(=O)NS(=O)(=O)c1ccc(C)cc1", "Potency": "inactive"}, {"smiles": "CCN(Cc1c(F)cccc1Cl)c1c([N+](=O)[O-])cc(C(F)(F)F)cc1[N+](=O)[O-]", "Potency": "21.7 µM (active)"}, {"smiles": "Cc1ccc(S(=O)(=O)O)cc1", "Potency": "inactive"}, {"smiles": "COc1ccc(OC(F)(F)F)cc1CN[C@H]1CCCN[C@H]1c1ccccc1", "Potency": "30.6 µM (active)"}, {"smiles": "Cc1ncc([N+](=O)[O-])n1CCO", "Potency": "inactive"}, {"smiles": "O=c1[nH]cnc2c1ncn2[C@H]1CC[C@@H](CO)O1", "Potency": "inactive"}, {"smiles": "CCCCC(CC)C(=O)O", "note": "(stereo not given)", "Potency": "inactive"}, {"smiles": "O=C1c2c(O)cccc2Cc2cccc(O)c21", "Potency": "inactive"}, {"smiles": "NC(CO)(CO)CO", "Potency": "inactive"}, {"smiles": "CN1[C@@H]2CC(OC(=O)[C@H](CO)c3ccccc3)C[C@H]1[C@@H]1O[C@@H]12", "note": "(stereo not given in full)", "Potency": "inactive"}, {"smiles": "C/C=C/C=C/C(=O)O", "Potency": "inactive"}, {"smiles": "COc1cccc(O)c1O", "Potency": "inactive"}, {"smiles": "CCCCCCCC(=O)OCC(COC(=O)CCCCCCC)OC(=O)CCCCCCC", "Potency": "inactive"}, {"smiles": "CC1(C)S[C@@H]2[C@H](NC(=O)[C@H](N)c3ccccc3)C(=O)N2[C@H]1C(=O)O", "Potency": "inactive"}, {"smiles": "CN(N=O)C(=O)N[C@@H]1[C@@H](O)[C@H](O)[C@@H](CO)O[C@@H]1O", "Potency": "inactive"}, {"smiles": "F[B-](F)(F)F", "Potency": "inactive"}, {"smiles": "Cc1cc(=O)oc2cc(O)ccc12", "Potency": "inactive"}, {"smiles": "NC(=O)c1cccnc1", "Potency": "inactive"}]}]}
